# Assay outcomes: PubChem, Johns Hopkins Ion Channel Center
# KCNQ2 pot: KCNQ2 (rat) channel potentiation; O88943; CHO-K1 KCNQ2, FluxOR thallium flux fluorescence; hits give high values; B-score at 10 µM; hit rate 0.54% among 310,000; AID 2239;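 active = fluorescence ratio B-score at least 3 SD of library B-scores, with initial fluorescence B-score within 3 of them, cut at about 5.3 in these data; same plate scores as AID 2156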;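 also: B-score of peak minus minimum over baseline fluorescence ratio after K+ and Tl+ stimulus; positive B-score means potentiation of KCNQ2 with more thallium influx and brighter signal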
# KCNQ2 block: KCNQ2 (rat) channel inhibition; hit rate 1.1% among 310,000; B-score at 10 µM; AID 2156; CHO-K1 KCNQ2, FluxOR thallium flux, 20 min; hits give low values; O88943;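 active = fluorescence ratio B-score at most minus 3 library SDs, with starting brightness B-score within 2 library SDs, cut at about -5.5 in these data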
# Kir21 conf inh: confirmation of mouse Kir2.1 potassium channel inhibitors; Kir2.1-expressing cells, FluxOR thallium flux fluorescence; hits give low values; Tl flux remaining, % of negative control (hits give low values), % at 10 µM; shares compounds with KCNQ2 pot; hit rate 41% among 2,300; AID 2032;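 active = Primary-screen hit whose thallium flux fell at least 3 control SD below untreated wells in both duplicates, with normal baseline fluorescence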;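 also: 0% = blank wells without stimulus and 100% = stimulated no-compound controls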
# HEK293 ctr: counter-screen for Kir2.1 inhibitors: effect in parental HEK293 cells; hit rate 19% among 2,300; shares compounds with KCNQ2 pot; FluxOR thallium flux fluorescence; 0% = unstimulated blank wells; FluxOR signal as % of negative control (100 = no effect), % at 10 µM;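 active = dye signal at least 3 control SD above or below untreated wells in both duplicates, raw fluorescence within 3, either direction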;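 also: percent is based on the flux ratio of peak minus minimum fluorescence over baseline F0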
# CHO-K1 ctr: parental CHO-K1 activity in KCNQ2 potentiator counter-screen; parental CHO-K1 cells, FluxOR thallium flux fluorescence; zero = vehicle mean+3SD, 100% = vehicle-minus-blank window; shares compounds with KCNQ2 pot; activity increase over 3SD of controls, % at 10 µM; hit rate 43% among 1,200; AID 2282;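 active = signal rise of at least 3 SD above the untreated control mean, in both duplicate wells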;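 also: counter screen of KCNQ2 potentiator hits so any rise reflects channel-independent effects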
# KCNQ1 sel pot: tests whether KCNQ2 potentiators also act on human KCNQ1 | activation over 3SD threshold, % at 10 µM | hit rate 28% among 1,200 | CHO KCNQ1 stable, FluxOR thallium flux fluorescence; beyond 3SD, as % of vehicle-control signal | shares compounds with KCNQ2 pot;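 active = fluorescence ratio rise of at least 3 SD of vehicle wells above their mean, in both replicate wells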;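 also: 0% = vehicle mean plus 3 SD and 100% = vehicle minus unstimulated blank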
# KCNQ2 pot conf: confirmation of rat KCNQ2 potassium channel potentiators; AID 2287; CHO-KCNQ2 cells, FluxOR thallium flux fluorescence; potentiation, less the hit threshold, % at 10 µM; hit rate 68% among 1,200; shares compounds with KCNQ2 pot;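 active = fluorescence ratio rising 3 SD or more over the vehicle control mean in both replicates, plus primary screen hit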;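 also: peak minus minimum thallium fluorescence divided by baseline after K/Tl stimulus; 0% = vehicle mean plus 3 SD and 100% = vehicle minus unstimulated blank difference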
# Kir2-1 sel: tests whether KCNQ2 potentiators also affect mouse Kir2.1; shares compounds with KCNQ2 pot; hit rate 2% among 1,200; HEK293 Kir2.1, FluxOR thallium flux fluorescence; activity over 3SD threshold, % at 10 µM;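 active = fluorescence ratio rise of at least 3 SD above the vehicle-control mean, seen in both replicates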;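 also: 0% = vehicle mean plus 3 SD and 100% = vehicle minus no-stimulus blank window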
# KCNQ2 W236L pot: potentiates the retigabine-insensitive rat KCNQ2 W236L mutant channel | shares compounds with KCNQ2 pot | CHO KCNQ2-W236L, automated patch clamp current | current increase over 3SD of negative controls (%), hits give high values, % at 25 µM | hit rate 10% among 940 | AID 2558;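 active = current increase at least 3 SD of the untreated controls above them in both duplicate recordings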
# Target sequence (O88943 whole entry W236L, looked up): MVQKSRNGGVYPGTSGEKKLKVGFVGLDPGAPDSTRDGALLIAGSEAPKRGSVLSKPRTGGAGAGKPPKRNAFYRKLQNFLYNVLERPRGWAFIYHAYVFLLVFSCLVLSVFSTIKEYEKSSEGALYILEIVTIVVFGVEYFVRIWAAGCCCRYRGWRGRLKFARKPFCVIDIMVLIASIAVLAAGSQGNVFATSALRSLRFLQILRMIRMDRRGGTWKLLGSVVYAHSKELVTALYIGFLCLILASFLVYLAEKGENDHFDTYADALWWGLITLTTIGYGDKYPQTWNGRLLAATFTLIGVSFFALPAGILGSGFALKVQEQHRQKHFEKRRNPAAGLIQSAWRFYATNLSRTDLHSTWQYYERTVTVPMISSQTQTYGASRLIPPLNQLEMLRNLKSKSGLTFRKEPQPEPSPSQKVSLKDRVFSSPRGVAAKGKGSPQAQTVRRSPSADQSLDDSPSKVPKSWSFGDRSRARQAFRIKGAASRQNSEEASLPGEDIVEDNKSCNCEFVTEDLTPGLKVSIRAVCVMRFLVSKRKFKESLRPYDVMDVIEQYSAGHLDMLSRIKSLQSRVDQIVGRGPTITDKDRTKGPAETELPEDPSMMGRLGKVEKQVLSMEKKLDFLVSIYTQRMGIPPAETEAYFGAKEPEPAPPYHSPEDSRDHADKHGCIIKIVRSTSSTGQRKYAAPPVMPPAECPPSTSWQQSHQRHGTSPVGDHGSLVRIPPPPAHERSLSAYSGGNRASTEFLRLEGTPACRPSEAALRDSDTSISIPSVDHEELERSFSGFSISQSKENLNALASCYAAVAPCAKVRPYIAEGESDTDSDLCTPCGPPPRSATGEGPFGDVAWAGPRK
# * marks the source's active call; other numbers are inactive results; i = inactive; nt = no result given. A selection: hits, their analogues and other compounds. The true share with any hit is near 1.6%.
SMILES,KCNQ2 pot,KCNQ2 block,Kir21 conf inh,HEK293 ctr,CHO-K1 ctr,KCNQ1 sel pot,KCNQ2 pot conf,Kir2-1 sel,others
Nc1ncccc1OCc1ccc(Cl)c(Cl)c1,5.4*,i,i,i,-2,-9,-10,-30,
CCCCC(CC)CNS(=O)(=O)c1ccc2c(c1)CCN2C(=O)CCC(=O)O (centres undefined),nt,i,i,i,nt,nt,nt,nt,
COc1ccc(OC)c(NC(=O)C2CC2c2ccccc2)c1 (centres undefined),19*,i,i,72%*,-5,8.9*,59*,-38,KCNQ2 W236L pot=i
CN(C)C(CNC(=O)CCc1nc2cc(Cl)ccc2n(Cc2ccccc2)c1=O)c1ccccc1 (centres undefined),nt,i,74%*,i,nt,nt,nt,nt,
O=C(COc1ccc(F)cc1Cl)N(Cc1nnc(-c2ccccc2Cl)o1)C1CC1,nt,i,nt,nt,nt,nt,nt,nt,
O=C(NC1CCN(C(=O)Nc2cccc(Cl)c2)CC1)c1ccco1,nt,i,nt,nt,nt,nt,nt,nt,
CC(C)(C)N(NC(=O)OCc1ccccc1)C(=O)c1ccccc1,nt,i,nt,nt,nt,nt,nt,nt,
Oc1ccccc1CN1CCC(C(O)(c2ccccc2)c2ccccc2)CC1,nt,i,nt,nt,nt,nt,nt,nt,
Cc1ccc(C2CC(c3cccs3)=NN2C(=O)CSc2nc(=O)n3cc(C)ccc3n2)cc1 (centres undefined),nt,i,nt,nt,nt,nt,nt,nt,
CCCCn1c(N)c(N(CCOC)C(=O)COc2ccc(OCC)cc2)c(=O)[nH]c1=O,0.94,i,nt,nt,nt,nt,nt,nt,
CCOC(=O)N1CCN(C(=O)c2ccc3c(c2)N(Cc2ccccc2)CCS3)CC1,nt,i,nt,nt,nt,nt,nt,nt,
O=C1CC(N2CCN(Cc3ccc(Cl)cc3)CC2)C(=O)N1CCc1ccccc1 (centres undefined),5.8*,i,i,i,-9,-22,22*,-53,KCNQ2 W236L pot=i
Cc1cc(C)c2nc(NNC(=O)c3ccc(S(=O)(=O)N4CC(C)CC(C)C4)cc3)sc2c1 (centres undefined),5.8*,i,i,i,61*,-11,-22,-29,
CCn1nc(C(=O)OCC(=O)NC(C)C)c2ccccc2c1=O,nt,i,nt,nt,nt,nt,nt,nt,
Cc1cc(=O)[nH]c2ccc(Cl)cc12,0.91,i,nt,nt,nt,nt,nt,nt,
CC(C(=O)NCc1ccccn1)c1ccc([N+](=O)[O-])cc1 (centres undefined),nt,i,nt,nt,nt,nt,nt,nt,
O=c1c2c(-c3cccs3)csc2[nH]c(=S)n1-c1ccccc1,1.3,i,nt,nt,nt,nt,nt,nt,
CNCCC(Oc1ccc(C(F)(F)F)cc1)c1ccccc1 (centres undefined),nt,i,nt,nt,nt,nt,nt,nt,
C=CCOC(=O)C1=C(C)NC(=S)NC1c1cccs1 (centres undefined),2.5,i,nt,nt,nt,nt,nt,nt,
O=c1[nH]sc2ccccc12,6.7*,i,i,i,8.6*,-10,-8,-45,KCNQ2 W236L pot=i
CN(C)c1ccc(C(=O)c2ccc(O)cc2O)cc1,0.06,i,i,i,nt,nt,nt,nt,
Nc1nc(-c2ccccc2)c(-c2ccccc2)o1,nt,i,nt,nt,nt,nt,nt,nt,
CC(CCN1C(Nc2ccccc2)=NC[C@@H]1Cc1ccccc1)c1ccccc1 (some centres undefined),nt,i,46%*,128%*,nt,nt,nt,nt,
CCC(Sc1nc(N)cc(N)n1)C(=O)O (centres undefined),1.6,i,nt,nt,nt,nt,nt,nt,
CC(=O)c1cccc(S(=O)(=O)NCCC(=O)O)c1,0.12,i,nt,nt,nt,nt,nt,nt,
SMILES,KCNQ2 pot,KCNQ2 block,Kir21 conf inh,HEK293 ctr,CHO-K1 ctr,KCNQ1 sel pot,KCNQ2 pot conf,Kir2-1 sel,others
c1ccc(CSc2nnnn2-c2cccc3ccccc23)nc1,nt,i,66%*,i,nt,nt,nt,nt,
CCC(C)c1ccc(NC(=O)N2CCN(C(=O)C3CCCO3)CC2)cc1 (centres undefined),0.89,i,nt,nt,nt,nt,nt,nt,
CC(C)c1ccc(/C=N/NC(=O)C(=O)NCCCN2CCOCC2)cc1,0.25,i,nt,nt,nt,nt,nt,nt,
COc1cc(Cl)c(C)cc1NC(=O)CC1CCCC1,5.8*,i,i,i,-9,-18,24*,-32,KCNQ2 W236L pot=i
C=CCN(c1ccc(C(=O)Nc2ccc(NC(C)=O)cc2)cc1)S(C)(=O)=O,0.42,i,nt,nt,nt,nt,nt,nt,
CCC(C)/C(C)=N/NC(=O)CSc1nc2ccccc2[nH]1 (centres undefined),1.6,i,nt,nt,nt,nt,nt,nt,
CCn1c(SCCOc2ccc(Cl)cc2)nnc1-c1cccs1,nt,i,69%*,i,nt,nt,nt,nt,
C/C(=N\N1CCN(c2ccccc2)CC1)c1ccc(O)cc1,nt,i,nt,nt,nt,nt,nt,nt,
CCN1C(=NCCc2ccccn2)N[C@@H](c2cccc(F)c2)C(C(=O)OC)=C1C,0.23,i,nt,nt,nt,nt,nt,nt,
CC(C)Oc1ccc(CNC2CCOC(C)(C)C2)cc1 (centres undefined),nt,i,nt,nt,nt,nt,nt,nt,
CCOC(=O)c1c(-c2ccccc2)c2cc(OC)ccc2n1CCCN(C)C,nt,i,36%*,i,nt,nt,nt,nt,
CC(/C=C/C(=O)c1ccc(C)cc1)=C\c1ccccc1,nt,i,nt,nt,nt,nt,nt,nt,
COC(=O)CN(c1ccc(OCc2ccccc2)cc1)S(C)(=O)=O,nt,i,nt,nt,nt,nt,nt,nt,
COc1ccc2c(c1)CCCC21NC(=O)N(CC(=O)NC(=O)NCc2ccccc2)C1=O (centres undefined),nt,i,nt,nt,nt,nt,nt,nt,
CCc1ccc(OCCCCN(C)Cc2ccccc2)cc1,nt,i,26%*,i,nt,nt,nt,nt,
COc1ccc(-c2cc(C(=O)N3CCCCC3)c3ccccc3n2)cc1,nt,i,nt,nt,nt,nt,nt,nt,
Nc1nc(C2CCCN2S(=O)(=O)c2ccc(Cl)cc2)cs1 (centres undefined),1.3,i,62%*,i,nt,nt,nt,nt,
COc1cccc(CC(=O)Nc2ccc3c(c2)CCC3)c1,6*,i,i,i,-14,-18,12*,-30,KCNQ2 W236L pot=i
CSC(=S)N/N=C/c1ccccc1,9.3*,i,i,218%*,-7,9.4*,7.4*,-42,KCNQ2 W236L pot=i
CC(C)=CCc1c(O)cc(O)c2c1OC(c1ccc(O)cc1)CC2=O (centres undefined),-7.8,-7.8*,62%*,i,nt,nt,nt,nt,
COc1ccc(C(=O)Nc2ccccc2)cc1NC(=O)c1cccs1,nt,i,nt,nt,nt,nt,nt,nt,
C/C=C(\C)C(=O)NCCN1C2=NC[C@H](Cc3ccccc3)N2C[C@H]1Cc1ccc(O)cc1,0.1,i,nt,nt,nt,nt,nt,nt,
O=c1c2ccccc2nc(-c2cccc(Cl)c2)n1O,8.7*,i,i,i,74*,-22,46*,-26,KCNQ2 W236L pot=i
Cc1cc(C)c2cccc(N)c2n1,nt,i,nt,nt,nt,nt,nt,nt,
O=C(CCc1ccccc1)NNC(=O)COc1ccc([N+](=O)[O-])cc1,0.02,i,nt,nt,nt,nt,nt,nt,
